# Measurements reported in ChEMBL document CHEMBL3988442, “University of Dundee, Small-Polar-MMV Screening Library” (2021).
# The whole screen tested about 68,000 compounds, of which about 25 (0.04%) showed an effect of 50% or more. Shown is part of a subset that was picked to be rich in strong results.
# Molecular target: T1, Methionyl-tRNA synthetase, putative (Leishmania donovani (strain BPK282A1)) (UniProt E9BF75)
# T1 sequence (whole entry): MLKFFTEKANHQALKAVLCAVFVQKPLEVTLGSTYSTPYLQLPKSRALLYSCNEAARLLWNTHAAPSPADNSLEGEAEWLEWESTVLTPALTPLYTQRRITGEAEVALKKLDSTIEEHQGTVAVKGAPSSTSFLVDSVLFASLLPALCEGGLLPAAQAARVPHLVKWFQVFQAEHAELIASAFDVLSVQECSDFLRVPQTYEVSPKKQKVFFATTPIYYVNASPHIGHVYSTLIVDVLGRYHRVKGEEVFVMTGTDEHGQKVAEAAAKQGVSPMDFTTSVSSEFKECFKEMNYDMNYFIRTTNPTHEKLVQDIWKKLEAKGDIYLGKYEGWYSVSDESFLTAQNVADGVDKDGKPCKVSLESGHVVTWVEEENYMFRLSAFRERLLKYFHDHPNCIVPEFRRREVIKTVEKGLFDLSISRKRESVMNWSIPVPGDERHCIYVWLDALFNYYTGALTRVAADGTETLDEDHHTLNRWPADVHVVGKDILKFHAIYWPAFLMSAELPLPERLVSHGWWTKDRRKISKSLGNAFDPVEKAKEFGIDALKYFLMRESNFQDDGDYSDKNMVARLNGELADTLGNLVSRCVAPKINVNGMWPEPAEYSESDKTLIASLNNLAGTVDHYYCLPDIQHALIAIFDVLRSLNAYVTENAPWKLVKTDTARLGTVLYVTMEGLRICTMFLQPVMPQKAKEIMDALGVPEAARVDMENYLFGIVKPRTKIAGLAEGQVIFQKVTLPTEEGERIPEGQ
# Experiment: Leishmania donovani Methionine tRNA synthetase (LdMetRS):v6. Primary screen assay
# Assay type: functional
# Design: conc 80 nM, time 150 minutes
row,SMILES,inhibition [%]
1,CCCSCC(=O)N1C[C@@H]2CC[C@H](C1)N(Cc1ccccn1)C2=O,-1.42
2,NCC1CCN(C2CCN(c3ccc(-c4ccco4)cc3)CC2)C1 (centres undefined),52.7
3,O=C(c1ccco1)N1C(CN2CCOCC2)[C@]2(O)CC[C@H]1CC2 (some centres undefined),15.1
4,CC(=O)N1CCN(c2ccc3ccc(C(=O)NC4CCCC4)cn23)CC1,52.9
5,CCS(=O)(=O)N1C[C@H]2CCC[C@@]2(COc2ccccn2)C1,12.9
6,CC(C)N1[C@H](CN2CCCC2)C[C@@H]2CN(Cc3cnn(C)c3)CC[C@@H]21,12.3
7,CCc1[nH]c2c(CNc3cncc(C(=O)OC)n3)cc(C)cc2c1C,123
8,Cc1ccnc(NCCNC(=O)CCNC(=O)c2ccccc2F)c1,34.8
9,Oc1ccc(N(CCc2ccccc2)CCn2cncn2)cc1,70
10,CC(C)c1nc(N2CCC(N3CCCCCC3)CC2)c2cnn(C)c2n1,56.4
11,Cc1noc([C@@]23CCO[C@@H]2CCN(C(=O)c2cc(C)c(C)s2)C3)n1,8.14
12,Cc1nc(COC[C@@H]2CC[C@H]3[C@H](CCN3S(C)(=O)=O)O2)cs1,15.2
13,Cc1cnn(CCNCc2ccccc2F)c1,13
14,CN1CCC(CO[C@H]2CN(C(=O)c3cccn3C)[C@@H]3COC[C@H]23)CC1,8.4
15,Cc1ocnc1C(=O)N1CCN(Cc2ccccc2)[C@@H]2CS(=O)(=O)C[C@@H]21,11.8
16,Cc1ncsc1CCN(C)C(=O)c1ccc(Cn2cnnn2)cc1,16.8
17,CC(C)c1nnc(NCCS(C)(=O)=O)s1,1.24
18,O=C(N[C@@H]1CN(c2ncccn2)[C@@H]2CCCO[C@@H]21)c1cscn1,13.6
19,O=C(NCCc1ccccn1)[C@@]12CCO[C@@H]1CCN(c1ncccn1)C2,18.5
20,Cc1nc(CC(=O)N2c3ccccc3OCC2C)cs1 (centres undefined),6.21

row,SMILES,inhibition [%]
1,COCCN1CCN(Cc2ccc(F)c(C)c2)[C@H]2CS(=O)(=O)C[C@H]21,0.741
2,COC(=O)CCNC(=O)c1cccc(C(=O)N(C)c2ccccc2)c1,31.7
3,Cn1cc(CN2CCO[C@H]3C(Cn4cccn4)CC[C@@H]32)cn1 (some centres undefined),11.4
4,COc1cc(CN2CCN(CC3CC3)[C@@H]3CS(=O)(=O)C[C@@H]32)cc(OC)c1,7.26
5,O=C(c1ccsc1)N1C[C@H](N2CCOCC2)[C@@H]2OCCC[C@@H]21,13.9
6,CN(C(=O)c1cccc(C(=O)NCC(F)(F)F)c1)c1ccccc1,3.94
7,CC1=N[C@@]2(CC[C@@H]3CN(CC4CC4)C[C@@H]32)C(=O)N1CC(C)C,14.9
8,Cc1oncc1C(=O)N1CC[C@H]2[C@@H]1CCC(=O)N2CC1CCOCC1,13.7
9,CS(=O)(=O)N1CC[C@H]2O[C@H](C(=O)NCCc3ccccn3)CC[C@H]21,7.41
10,Cc1cccnc1NC(=O)NCc1ccc(N2CCNC(=O)C2)cc1,50.6
11,CCCN1C[C@H]2CC[C@@H]1CN(Cc1cccc(O)c1)C2,3.78
12,O=C1[C@H]2CC[C@H](CN(C3CCOCC3)C2)N1Cc1cscn1,8.93
13,Cc1nc(C)n(CC2CCCN2Cc2nc(C)c3ccccc3n2)n1 (centres undefined),57
14,CN(C)C(c1ccccn1)[C@H]1CC[C@H](CNC(=O)C2CC2)CC1 (some centres undefined),16
15,O=S(=O)(C1CC1)N1C[C@@H]2CN(Cc3ccoc3)CCO[C@@H]2C1,8.7
16,COc1ccc(CN2CCO[C@H]3[C@H](OCCN4CCCC4)CC[C@@H]32)cc1,6.3
17,NC(=O)N1CC[C@H]2CO[C@H](CNC(=O)c3ccnnc3)[C@H]2C1,15
18,COC(=O)CNC(=O)c1cccc(C(=O)N(C)c2ccccc2)c1,95
19,O=S(=O)(NCCSc1nccn1C1CC1)c1ccccc1,67.7
20,CN(C)CCNC(=O)c1ccc2ccc(N(C)CC3CC3)n2c1,25.3

row,SMILES,inhibition [%]
1,CS(=O)(=O)NC[C@]12COC[C@H]1CN(Cc1ccc3c(c1)OCO3)C2,15.2
2,O=C(N1CCOCC1CO)C1(c2cccs2)CCCC1 (centres undefined),8.7
3,CN(C)S(=O)(=O)N1CC[C@]2(O)CCN(Cc3cccc(F)c3)C[C@@H]2C1,12.9
4,O=C(C[C@@H]1COC[C@H]2CN(Cc3ccc(F)cc3)C[C@@H]12)N1CCCCO1,12.9
5,Cn1ccnc1CN1C[C@H]2CN(S(C)(=O)=O)CCN2C1=O,12
6,CN1CCCC[C@@H]2[C@H]1[C@@H](c1ccccc1)CCN2C(=O)c1ccncc1,12.5
7,CC(C)NC(=O)[C@H]1C[C@@H]2[C@@H](C1)OCCN2Cc1ccsc1,10.1
8,O=C(N[C@@H]1CN(Cc2cccs2)[C@@H]2CCCO[C@@H]21)c1cscn1,11.8
9,CN(C)CCN1CC[C@H]2[C@@H]1CCN2Cc1ccc2c(c1)OCO2,5.56
10,COCC(=O)N1C[C@H]2CC[C@@]3(N=C(c4ccccc4)NC3=O)[C@H]2C1,8.15
11,O=C(N1CCC(O)(C(F)(F)F)C1)C1(c2ccc(Cl)cc2)CC1 (centres undefined),8.1
12,COCCN1C(=O)CC[C@@H]2[C@H]1CCN2C(=O)C1CCOCC1,7.27
13,COCC(=O)N1C[C@@H]2CCCO[C@@H]2[C@H](N(C)Cc2ccco2)C1,-6.25
14,CC1=N[C@@]2(CC[C@@H]3CN(Cc4ccccc4C)C[C@@H]32)C(=O)N1CC1CC1,6.09
15,CCn1nc(C)c(CNCCn2cc(C)cn2)c1C,-6.21
16,c1cc2c(cc1CN1CC[C@H]3[C@H]1CCN3CC1CC1)OCO2,5
17,CNC(=O)[C@H]1C[C@@H]2CN(Cc3ccccc3)C[C@H]1O2,15.9
18,COCCCN1C(=O)CC[C@H]2CN(c3cnc4ccccc4n3)CC[C@H]21,-5.03
19,CC1COc2ccccc2N1C(=O)c1cscn1 (centres undefined),12.4
